# The list is not random: actives were taken first. Their share in the collection is about 11%.
# HPGD inh: inhibitors of human 15-hydroxyprostaglandin dehydrogenase (HPGD); P15428; purified HPGD, NADH fluorescence kinetic, PGE2 substrate; Potency, µM, without a hit: at the top dose activity change, negative = inhibition, hits mostly inhibitors; 150,000 compounds, 4.3% hits; AID 894; active = well fitted inhibition curve with a large enough effect, not every such curve was filed as active; inconclusive = small, poorly fitted or top-dose-only effect, or another doubt; inactive = no such curve, though single readings can be large or run the other way; also: potency is read from the fitted curve at half-maximal effect
#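 20 nM HPGD preincubated 15 min at room temperature with compound in 50 mM Tris-HCl pH 8, 0.01% Tween 20. Started with 1 mM NAD+ and 30 uM prostaglandin E2; NADH fluorescence (360/450 nm) read 5 times over 30-s intervals, last minus first.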
# IMPase Li inh: IMPase inhibition in cells with lithium potentiation; CHO-M1 cells, IP1 TR-FRET (IP-One), carbachol + lithium; Potency, µM (series often up to 59.4 µM), for inactives: at the highest dose activity, negative = IMPase inhibition, actives largely listed as inhibitors; 210,000 compounds, 0.35% hits; AID 1457;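 also: IP1 builds up when IMPase is blocked and the TR-FRET signal falls; potency is read from the fitted curve at half-maximal effect; plate controls were basal vehicle for no effect and high inhibitor control for full effect; nearly all actives have a fitted effect of over 50% in size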
#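 CHO cells stably expressing M1 receptor (2000/well, cultured 16–30 h) treated 30 min at 37C with compound plus low lithium. Cytosolic IP1 by TR-FRET (665/620 ratio and 620 channel) after 10 min lysis; AC50 by Hill fit.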
# ALDH1A1 block: inhibitors of human aldehyde dehydrogenase 1A1; P00352; Potency, µM (series often up to 75.3 µM), without a hit: top-dose activity, negative = inhibition, hits mostly inhibitors; 220,000 compounds, 7.3% hits; Purified ALDH1A1, NADH fluorescence, propionaldehyde substrate; active = well fitted inhibition curve with a large enough effect, not every such curve was filed as active; inconclusive = small, poorly fitted or top-dose-only effect, or another doubt; inactive = no such curve, though single readings can be large or run the other way;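 also: potency is read from the fitted curve at half-maximal effect; plate controls were no enzyme wells and a reference inhibitor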
# Target sequence (P00352 whole entry, looked up): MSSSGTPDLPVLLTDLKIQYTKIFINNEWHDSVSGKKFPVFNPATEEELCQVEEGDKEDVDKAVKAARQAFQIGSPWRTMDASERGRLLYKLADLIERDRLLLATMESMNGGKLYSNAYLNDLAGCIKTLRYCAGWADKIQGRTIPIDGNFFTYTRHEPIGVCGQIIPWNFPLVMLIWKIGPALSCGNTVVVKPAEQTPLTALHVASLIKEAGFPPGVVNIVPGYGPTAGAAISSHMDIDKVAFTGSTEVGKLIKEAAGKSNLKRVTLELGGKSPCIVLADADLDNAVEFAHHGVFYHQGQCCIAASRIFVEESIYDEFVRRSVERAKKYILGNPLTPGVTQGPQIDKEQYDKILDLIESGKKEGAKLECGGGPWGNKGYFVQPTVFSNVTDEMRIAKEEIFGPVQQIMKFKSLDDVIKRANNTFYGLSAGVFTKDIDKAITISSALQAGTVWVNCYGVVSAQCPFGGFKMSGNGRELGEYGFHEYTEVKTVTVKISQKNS
# PNC inhibitor: perinucleolar compartment assembly inhibition; activity change (PNC), negative = inhibition, % at 10 µM; AID 2417; PC3M PTB-GFP, PNC prevalence imaging, 16 h; stronger effect = lower value; 140,000 compounds, 3.1% hits;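 active = readout at or below -70, meaning at least 70% loss of cells showing the perinucleolar compartment, a nuclear body marking cancer cells; inconclusive = readout between -30 and a set limit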;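 also: plate controls were DMSO wells for no effect and camptothecin positive control wells for full effect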
#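 PC3M cells stably expressing PTB-GFP, 750–1000 cells/well, treated 16 h at 37 °C with compound (23 nl of library stock), in duplicate. After paraformaldehyde fixation and Hoechst stain, imaged at 20x; PNC prevalence scored by image analysis.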
# IMPase cell inh: membrane-permeable compound that blocks inositol monophosphatase; P97697; CHO-M1 cells, IP1 accumulation, HTRF TR-FRET ratio; inhibition (IP1 accumulation), % at 46.1 µM; 120,000 tested, under 10 active; active = well fitted curve in the direction sought with a large enough effect in the signal ratio, not every such curve was filed as active; inconclusive = small, poorly fitted or top-dose-only effect, or a change in a side signal; inactive = no such curve, though single readings can be large or run the other way; the % refers to the signal ratio;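 also: cells stimulated with carbachol in lithium chloride buffer; plate controls were DMSO basal wells for no effect and reference inhibitor wells for full effect; higher means more IMPase inhibition seen as more IP1 and lower FRET ratio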
# Target sequence (P97697 whole entry, looked up): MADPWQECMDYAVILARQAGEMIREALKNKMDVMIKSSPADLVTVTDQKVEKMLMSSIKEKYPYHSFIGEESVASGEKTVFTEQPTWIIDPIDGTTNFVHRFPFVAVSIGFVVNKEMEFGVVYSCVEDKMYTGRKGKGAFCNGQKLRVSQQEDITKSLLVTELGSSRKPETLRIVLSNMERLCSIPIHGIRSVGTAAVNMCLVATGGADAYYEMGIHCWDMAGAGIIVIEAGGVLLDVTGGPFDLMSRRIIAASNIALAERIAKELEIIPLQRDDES
#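 CHO-M1 cells (CHO stably expressing M1 receptor), compound up to 46 uM final, stimulated with carbachol (50 uM as added) in buffer with 50mM LiCl, pH 7.4, 30 min at 37C. Cytosolic IP1 read by TR-FRET; AC50 from Hill fits.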
# 12-hLO inh: blocks human 12-lipoxygenase activity; purified 12-hLO, xylenol orange hydroperoxide absorbance; Potency, µM (series often up to 57.1 µM), inactives show at the top dose activity change, negative = inhibition, usual class: inhibitors; 150,000 compounds, 0.12% hits; also: potency is read from the fitted curve at half-maximal effect; nearly all actives have a fitted effect of over 55% in size
#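 150 nM 12hLO, 25 mM Hepes pH 7.0 + 0.01% Triton X-100; cpd preinc 15 min RT; 40 uM arachidonic acid, 30 min RT; Fe-XO 30 min; A573/A405 ratio as read-out.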
# Starred values were filed as active, the others as inactive; ? = inconclusive; . = not tested or not shown; ! = a repeat was not active; [ ] = another dose, or the depositor's remark. Unless noted, calls follow the shape of the dose curve; as a rule, active = well fitted curve in the direction sought with a large enough effect; inconclusive = small, poorly fitted or top-dose-only effect, or another doubt; inactive = no such curve, though single readings can be large; an effect the other way counts as inactive or inconclusive. Unless noted, % is scaled to controls: 0 for no effect and ±100 for the full control effect.
SMILES,HPGD inh,IMPase Li inh,ALDH1A1 block,PNC inhibitor,IMPase cell inh,12-hLO inh
O=C(C(=O)N1CCCC1CO)N1CCCC1CO (stereo not drawn),.,-4%,7%,.,.,.
Cc1cc(=O)[nH]c(N/N=C/c2c(C)nn(-c3ccc(F)cc3)c2Cl)n1,.,14%,6.3µM*,.,.,.
CC/C=C\C/C=C\C/C=C\CCCCCCCCCCCC(=O)O,-18%,7%,22µM*!,.,.,-5%
C/C(CCN1CCCc2nc(C)c(C)cc21)=N\O[C@@H](C)CN1CCCCc2nc(C)c(C)cc21,.,.,0%[13.5 µM],.,.,.
O=C(CSc1nncc2ccccc12)N1CCCCC1,.,25%,10µM*,.,.,.
O=C(Nc1ccc(N2CCOCC2)cc1)c1cc2ccccc2o1,-24%,21%[38.3 µM],?,-28,8,-17%
CCCCc1nc2c(c3c1C[C@H](C)OC3)CN(C(=O)Nc1cccc(C#N)c1)CC2,-4%,6%,23%[13.5 µM],.,.,2%[11.4 µM]
O=C(Nc1cccnc1)c1cccs1,-13%,6%[38.3 µM],7%,-100*,11,4%
O=C(COc1ccc(Cl)cc1)N1CCN(c2ccc([N+](=O)[O-])c(N3CCCCC3)c2)CC1,-9%,-21%,2.5µM*,27,0,-4%
COC(=O)Nc1nn(-c2ccc(C)cc2)c(=O)c(C#N)c1C,.,3%,4%,.,.,.
COc1ccc(C(=O)N2CCC3(CCN(C(=O)Nc4cccc(F)c4)CC3)CC2)cc1,-6%,0%,?,.,.,0%
CN(Cc1ccco1)c1ncncc1-c1cccc(C#N)c1,.,23%,-9%,.,.,.
CN(C)c1ccc(C2C3C(=O)NC(=O)C3ON2c2ccc(Cl)cc2)cc1 (stereo not drawn),-8%,-8%[38.3 µM],25µM*,?,2,-24%
Cc1ccc(-n2c(C)nc3oc4ccccc4c(=O)c3c2=O)cc1,?,6.3µM*,28µM*,17,-18,-29%
COC(=O)C1CC(=O)c2ccsc2C1 (stereo not drawn),-1%,-5%,5%,-109*,.,-2%
Cc1ccc(NC(=O)C(C)OC(=O)c2ccc(NS(=O)(=O)c3ccc(F)c(F)c3)cc2)cc1 (stereo not drawn),-6%,1%,6%,-27,.,-1%
COc1ccc(S(=O)(=O)N(CC(=O)Nc2ccc(S(=O)(=O)N3CCOCC3)cc2)c2ccccc2)cc1,3.5µM*,4%,?,3,-4,-1%
COc1ccc(-c2noc(CCC(=O)Nc3cc(OC)ccc3OC)n2)cc1,-14%,-8%[38.3 µM],7.1µM*,17,6,7%
CCN1CCCC1CNC(=O)c1ccc(Cc2nc3ccccc3[nH]2)cc1 (stereo not drawn),-9%,.,0%,.,.,1%
Cn1c(/C(C#N)=C(\O)c2ccc([N+](=O)[O-])cc2)nc2ccccc21,.,-2%,2%,.,.,.
CCOC(=O)CN1CC23C=CC(O2)C(C(=O)NCc2cccs2)C3C1=O (stereo not drawn),-3%,-9%[38.3 µM],12%,38,1,-1%
CC(C)=C[C@H]1[C@@H](COC(=O)c2ccccc2Cl)C1(C)C,-7%,-4%,1%[13.5 µM],.,.,0%[11.4 µM]
C[N+]1(C)C[C@@H](O)C[C@@H]1C(=O)[O-],-6%,-4%,12%[20.9 µM],.,-2[20.6 µM],0%[25.6 µM]
CC1CCCN(C(=O)COC(=O)c2ccc[nH]c2=O)C1 (stereo not drawn),-8%,16%[38.3 µM],14%,23,-4,-9%
Cc1cc(C)n(-c2nc3ccccc3nc2Nc2cccc(C(=O)NCCc3ccccc3)c2)n1,.,.,.,.,1,.
SMILES,HPGD inh,IMPase Li inh,ALDH1A1 block,PNC inhibitor,IMPase cell inh,12-hLO inh
N#C/C(=C\N1CCNC1=S)C(=O)c1ccc2ccccc2c1,-13%,0%,?,.,.,0%[11.4 µM]
CCOC(=O)Cn1c(=O)oc2cc(S(=O)(=O)Nc3cc(OCC)ccc3OCC)ccc21,-11%,16%[38.3 µM],0%,-3,-2,-7%
COc1ccccc1-c1cc(Nc2ccn[nH]2)ncn1,.,-6%,?,.,.,.
CN1CCN(c2ncc3nc(-c4ccc(F)cc4)c(=O)n(Cc4cccs4)c3n2)CC1,.,38%,?,.,.,.
CC(C)CC(=O)N1CCN(S(=O)(=O)c2ccc(F)cc2)CC1,-13%,15%[38.3 µM],?,-119*,-3,5%
CC1=C(C(=O)OCC2CCCCC2)C(c2ccc(Cl)cc2Cl)CC(=O)N1 (stereo not drawn),.,.,.,.,-2,.
CCCn1c(C)nc2c(N(CCOC)CCOC)nc(C)nc21,1%,-12%,7%,.,.,-3%
CCOC(=O)c1c(C)oc(NC(=O)COc2ccc(Cl)cc2C)c1C#N,32µM*,31%[38.3 µM],?,71,0,-13%
COc1cccc(NC(=O)c2ccc(-c3ccccc3[N+](=O)[O-])o2)c1,.,32%,?,.,.,.
O=C(CSc1ccc(-c2cccs2)nn1)N1CCCCCC1,11µM*,-2%,-5%,?,-18,2%
CCN(CC)S(=O)(=O)c1ccc(OC)c(NC(=O)c2cccc(C)c2[N+](=O)[O-])c1,.,4%,5.6µM*,.,.,.
O=C(CCl)Nc1cccc(Oc2ccccc2)c1,.,1%,0.28µM*,.,.,.
CCOC(=O)C1CCCN(C(=O)c2ccc3c(c2)N(Cc2ccccc2)C(=O)c2ccccc2S3=O)C1 (stereo not drawn),.,25%,20µM*,.,.,.
CN(Cc1ccccc1)CC(O)COc1ccc(CNCCOc2cccnc2)cc1 (stereo not drawn),.,7%,7%,.,.,.
